Laboratory results as given in PubChem BioAssay.
Unmarked numbers belong to inactive results. Active and inactive are the calls of the source.

The compounds below were run against Homeobox protein Hox-A13 (Mus musculus) (UniProt Q62424) (assay: disruptors of Hoxa13 oligonucleotide interaction – biochemical, fluorescence polarization, labeled oligonucleotide, primary screen (AID 1185)). Settings: Hoxa13:DNA binding, 15 min, higher = more signal, called active from +8 up or from −8 down.
Chain of Homeobox protein Hox-A13 (Mus musculus) (Q62424 whole entry, looked up): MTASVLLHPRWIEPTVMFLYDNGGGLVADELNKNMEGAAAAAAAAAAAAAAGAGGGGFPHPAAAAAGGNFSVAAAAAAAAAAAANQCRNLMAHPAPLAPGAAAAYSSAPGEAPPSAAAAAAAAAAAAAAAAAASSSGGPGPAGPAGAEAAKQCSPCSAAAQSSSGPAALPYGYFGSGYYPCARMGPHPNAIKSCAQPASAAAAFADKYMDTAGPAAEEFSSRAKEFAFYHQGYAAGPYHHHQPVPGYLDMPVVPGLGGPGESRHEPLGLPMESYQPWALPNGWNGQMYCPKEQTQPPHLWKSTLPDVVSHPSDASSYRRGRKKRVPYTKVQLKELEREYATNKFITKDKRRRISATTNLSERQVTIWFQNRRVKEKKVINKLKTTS

Row | Compound | z-score
1 | COCOc1ccc(Br)cc1C(=O)C=Cc1ccc2c(c1)OCO2 | -0.353
2 | CCOC(=O)CCN1C(=O)[C@H]2[C@H]3[C@H](O)[C@H](O)CC(=NNC(=O)OCc4ccccc4)[C@H]3CC[C@H]2C1=O | -3.59
3 | COc1cccc([C@H]2Oc3ccc(OC)cc3C(=NOCC[C@@H]3C=C[C@H](OC(C)=O)[C@@H](COC(C)=O)O3)[C@@H]2O)c1 | -5.39
4 | CC1(C)O[C@H]2OC([C@H](O)CON3C(=O)c4ccccc4C3=O)[C@H](O)[C@H]2O1 (stereo partly specified) | 0.366
5 | CC(C)=CCCC(C)=CCON=C1[C@H]2CCn3c(=O)n(-c4ccccc4)c(=O)n3[C@H]2[C@H](O)[C@@H]2O[C@H]12 | -4.57
6 | CCOC(=O)CCN1C(=O)[C@H]2[C@H]3[C@H](O)[C@H](O)CC(=NNC(=O)OCc4ccc(OC)cc4)[C@H]3CC[C@H]2C1=O | -3.67
7 | COc1ccc(COC(=O)NN=C2C[C@@H](O)[C@@H](O)[C@@H]3[C@@H]4C(=O)N([C@@H](C)c5ccccc5)C(=O)[C@@H]4CC[C@@H]23)cc1 | -2.18
8 | CCOC(=O)[C@H](Cc1ccccc1)NC(=O)CCC1CC(OC(=O)NCc2cccc3ccccc23)CC2(CCCC(COC(=O)NCCc3ccc(Cl)cc3)O2)O1 (stereo partly specified) | -5.98
9 | CCN1C(=O)[C@H]2[C@H]3[C@H](O)[C@H](O)CC(=NNC(=O)OCc4ccccc4)[C@H]3CC[C@H]2C1=O | -1.7
10 | COC(=O)[C@H](C)NC(=O)CCC1CC(OC(=O)NCCc2ccc(F)cc2)CC2(CCCC(COC(=O)NCC3CCCCC3)O2)O1 (stereo partly specified) | -2.56
11 | CCN1C(C)=C(C(=O)OC)[C@@H](c2ccccc2)N2C(=O)[C@](O)(C(=O)OC)CC(C(C)=O)=C12 | 0.334
12 | O=C1C[C@H](c2ccccc2)[C@H](c2ccc(Br)cc2)O1 | -0.403
13 | CCOC(=O)[C@H](CC(C)C)NC(=O)CCC1CC(OC(=O)NCCc2ccc(F)cc2)CC2(CCCC(COC(=O)NCc3cccc(C(F)(F)F)c3)O2)O1 (stereo partly specified) | -6.52
14 | COc1ccc(COC(=O)NN=C2C[C@@H](O)[C@@H](O)[C@@H]3[C@@H]4C(=O)N(c5cccc(Oc6ccccc6)c5)C(=O)[C@@H]4CC[C@H]23)cc1 | -3.81
15 | Cc1ccc2[nH]c3nc(CCCn4ccnc4-c4ccccc4)nnc3c2c1 | -0.867
16 | C[C@@H]1CC[C@H]2C(=O)OC(Cc3ccccc3)CN2[C@H]1c1ccc(Br)cc1 (stereo partly specified) | -3.22
17 | CN1CCc2nc(-c3ccccc3)c(-c3ccccc3)cc2C1 | -0.07
18 | CC(C)=NOC(C)CN1CCCCc2nc(C)c(C)cc21 (stereo unspecified) | -1.28

Row | Compound | z-score
19 | CC(=O)OC[C@H]1O[C@H](CCON=C(C)C)C=C[C@@H]1OC(C)=O | 0.389
20 | COc1ccc(COC(=O)NN=C2C[C@@H](O)[C@@H](O)[C@@H]3[C@@H]4C(=O)N([C@@H](C)c5ccccc5)C(=O)[C@@H]4CC[C@H]23)cc1 | -3.73
21 | COC(=O)[C@H](C)NC(=O)CCC1CC(OC(=O)NCCc2ccc(F)cc2)CC2(CCCC(COC(=O)NCCc3ccccc3OC)O2)O1 (stereo partly specified) | -6.13
22 | CC(CCN1CCCc2nc(C)c(C)cc21)=NOC[C@@H](O)COCc1ccco1 | -8.38 (active)
23 | COc1ccc(OC[C@@H]2CC3[C@@H](c4ccc(Br)cc4)[C@H](C)CC[C@H]3C(=O)O2)cc1 (stereo partly specified) | 0.109
24 | CCN1C(=O)[C@H]2[C@@H]3C(=CC[C@H]2C1=O)C(=O)[C@H]1O[C@H]1[C@H]3O | -6.04
25 | CC(CCN1CCCCc2nc(C)c(C)cc21)=NOC[C@@H](O)[C@H]1O[C@@H]2OC(C)(C)O[C@@H]2[C@H]1O | -1.75
26 | C=CCOCC1CN2[C@@H](CC[C@@H](C)[C@@H]2c2ccc(Br)cc2)C(=O)O1 (stereo partly specified) | -0.43
27 | CO[C@H]1COC(=O)CCC[C@H](C)[C@H](OC)COC(=O)CC=C[C@@H]1C | -0.695
28 | CC(=O)OC[C@H]1O[C@H](CC=NO[C@H](C)c2cn([C@@H]3COC[C@H]3O)nn2)C=C[C@@H]1OC(C)=O | 0.928
29 | COc1ccc2c(c1)O[C@@H](c1cccc(C(F)(F)F)c1)[C@H](O)C2=O | 0.16
30 | CCOC(=O)[C@H](CC(C)C)NC(=O)CCC1CC(OC(=O)NCc2ccc3c(c2)OCO3)CC2(CCCC(COC(=O)NCCc3ccc(Cl)cc3)O2)O1 (stereo partly specified) | -6.16
31 | C=CC[C@@H]1C=C[C@H](Oc2ccc(C)cc2)[C@@H](COC(=O)NCc2cccc3ccccc23)O1 | -0.901
32 | CCCCOC(OCCCC)C(O)CSc1ccc2ccccc2c1 (stereo unspecified) | -3.85
33 | COC(=O)CC=C[C@@H](C)[C@@H](C=NOC[C@@H](O)[C@H]1O[C@@H]2OC(C)(C)O[C@@H]2[C@H]1O)OC | 0.321
34 | C[C@@H](c1ccccc1)N1C(=O)[C@H]2[C@H]3[C@H](O)[C@H](O)CC(=NNC(=O)OCc4ccccc4)[C@@H]3CC[C@H]2C1=O | 0.963
35 | COc1ccc(O[C@H]2C=C[C@@H](c3ccccc3)O[C@@H]2CON=C(C)CCN2CCCc3nc(C)c(C)cc32)cc1 | -4.5
36 | O=C1C=C[C@@H](O)[C@@H]2[C@@H]3C(=O)N(C4CCCCC4)C(=O)[C@@H]3CC[C@@H]12 | -0.431
